A selection: hits, their analogues and other compounds. The true share with any hit is near 10%.
3T3 cytotox – Cytotoxic Profiling in NIH 3T3 Cell Line of Diverse Libraries Using Quantitative High-Throughput Screening; NIH 3T3 viability, CellTiter-Glo ATP luminescence, 48-72 h; Potency, µM (doses to about 96.7 µM), for the others: at the highest dose activity change, negative = cytotoxicity, usual class: inhibitors; 94,000 tested, 4.3% active; AID 1345082, 2018; also: % is scaled to controls: 0 for no effect and ±100 for the full control effect; nearly all actives have a fitted effect of over 55% in size
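Mouse fibroblast NIH 3T3 cells, 400 per well, received compound via pintool and were incubated for 48 or 72 hr prior to CellTiter-Glo ATP luminescence measurement.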
hNpr1 antagonist – Natriuretic polypeptide receptor (hNpr1) antagonism - Primary qHTS; HEK293 hNpr1 GloSensor cGMP, ANP-stimulated luminescence; Potency, µM (doses to about 46.3 µM), inactives show at the top dose activity change, negative = inhibition, most hits filed as inhibitors; 76,000 tested, 1.6% active; calls by dose curve; also: % is scaled to controls: 0 for no effect and ±100 for the full control effect; nearly all actives have a fitted effect of over 60% in size
Target sequence (P16066 whole entry, looked up): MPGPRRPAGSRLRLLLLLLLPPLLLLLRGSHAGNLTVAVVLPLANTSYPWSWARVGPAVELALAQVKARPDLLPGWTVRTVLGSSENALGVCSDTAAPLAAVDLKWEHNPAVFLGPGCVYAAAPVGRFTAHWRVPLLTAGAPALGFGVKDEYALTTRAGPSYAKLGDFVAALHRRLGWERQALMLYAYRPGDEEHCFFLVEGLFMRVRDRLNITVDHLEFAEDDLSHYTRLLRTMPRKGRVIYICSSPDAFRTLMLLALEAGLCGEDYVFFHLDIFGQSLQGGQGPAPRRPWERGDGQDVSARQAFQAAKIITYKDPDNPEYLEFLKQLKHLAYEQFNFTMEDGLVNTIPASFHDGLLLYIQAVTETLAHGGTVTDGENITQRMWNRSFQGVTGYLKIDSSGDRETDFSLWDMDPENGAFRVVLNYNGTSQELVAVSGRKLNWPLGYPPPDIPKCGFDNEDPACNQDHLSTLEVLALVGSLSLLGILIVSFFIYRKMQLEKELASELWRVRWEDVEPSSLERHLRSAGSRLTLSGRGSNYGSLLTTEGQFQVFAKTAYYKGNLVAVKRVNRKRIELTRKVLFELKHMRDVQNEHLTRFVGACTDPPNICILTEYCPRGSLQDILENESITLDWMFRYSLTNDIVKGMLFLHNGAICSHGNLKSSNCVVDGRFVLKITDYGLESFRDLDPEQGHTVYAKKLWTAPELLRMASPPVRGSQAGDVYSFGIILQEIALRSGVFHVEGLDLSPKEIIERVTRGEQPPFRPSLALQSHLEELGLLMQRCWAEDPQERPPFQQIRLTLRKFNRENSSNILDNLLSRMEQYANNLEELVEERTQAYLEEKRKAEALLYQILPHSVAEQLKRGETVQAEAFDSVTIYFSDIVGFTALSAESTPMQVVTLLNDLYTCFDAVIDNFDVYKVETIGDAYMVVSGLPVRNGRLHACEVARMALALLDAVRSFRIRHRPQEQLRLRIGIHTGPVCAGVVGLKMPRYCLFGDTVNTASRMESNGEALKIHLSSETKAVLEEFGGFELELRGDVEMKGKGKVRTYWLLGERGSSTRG
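HEK293 cells stably expressing human Npr1 and cGMP GloSensor pGS-40F, loaded 2 h with 2% GloSensor reagent, given compound 30 min at room temperature. Luminescence read before and 20 min after 0.1 nM hNppA.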
FLuc inh-1 – Firefly luciferase inhibition profiling of diverse chemical library using quantitative high-throughput screening; AID 1347043, 2019; Luciferin 4-monooxygenase (Photinus pyralis), P08659; purified P. pyralis luciferase, luminescence, biochemical; 76,000 tested, 2.5% active; Potency, µM (series often up to 115 µM), hits mostly inhibitors; also: % is scaled to controls: 0 for no effect and ±100 for the full control effect; nearly all actives have a fitted effect of over 65% in size
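Biochemical qHTS: compound (6-point titration) added to 10uM D-luciferin plus 10uM ATP in Tris acetate pH 7.5 buffer with Mg, Tween-20 and BSA, then purified enzyme at 10nM; light output imaged.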
HEK293 tox – Cytotoxic Profiling in HEK 293 Cell Line of Diverse Libraries Using Quantitative High-Throughput Screening. HEK 293 viability, ATP luminescence (CellTiter-Glo), 48-72 h. Potency, µM (series often up to 115 µM), for inactives: at the top dose activity change, negative = cytotoxicity, actives largely listed as inhibitors. 94,000 tested, 6.6% active; also: % is scaled to controls: 0 for no effect and ±100 for the full control effect; nearly all actives have a fitted effect of over 60% in size
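250 HEK 293 cells/well; compound by pintool; incubated 48 or 72 hr at 37 degree Celsius; CellTiter-Glo added, 10 min RT, luminescence imaged.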
GPT2 inh – Primary qHTS assay for inhibitors of Glutamate pyruvate transaminase 2 (GPT2) | Alanine aminotransferase 2 (Homo sapiens), Q8TD30 | Recombinant GPT2, coupled pyruvate oxidase/HRP Amplex Red fluorescence | Potency, µM (doses to about 57.7 µM), for the others: at the highest dose activity change, negative = inhibition, usual class: inhibitors | 100,000 tested, 0.25% active; also: % is scaled to controls: 0 for no effect and ±100 for the full control effect; nearly all actives have a fitted effect of over 60% in size
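Recombinant GPT2 (10ng/uL) with 250uM a-KG and 2mM L-alanine, 30 min at room temperature, in HEPES pH 7.5 buffer. Pyruvate detected by pyruvate oxidase/HRP/Amplex Red fluorescence after 30 min in the dark; AOA (50uM) as positive control.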
FLuc SDR -ATP – Firefly luciferase (FLuc-C-HiBiT) SDR gain of signal screen - without ATP; shares compounds with FLuc inh-1; Purified FLuc-C-HiBiT, Nano-Glo HiBiT luminescence, no ATP; Potency, µM (highest dose often 32.7 µM), inactives show top-dose activation (signal gain), usual class: activators; 1,300 tested, 7.8% active; AID 1963318, 2024; also: nearly all actives have a fitted effect of over 55% in size
FLuc SDR ATP – Firefly luciferase (FLuc-C-HiBiT) SDR gain of signal screen - plus ATP. shares compounds with FLuc inh-1. purified FLuc-C-HiBiT + ATP, HiBiT complementation luminescence. Potency, µM (highest dose often 32.7 µM), for inactives: at the top dose activation (gain of signal), most hits filed as activators. 1,300 tested, 8.7% active. AID 1963319, 2024;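 also: signal reports ligand binding via conformational change of the enzyme rather than luciferase catalysis; % of control where 0% means no effect; nearly all actives have a fitted effect of over 55% in size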
FLuc inh-2 – Firefly luciferase (FLuc-C-HiBiT) enzymatic inhibition screen - Functional assay | Potency, µM (series often up to 32.7 µM), without a hit: top-dose activity change, negative = inhibition, most hits filed as inhibitors | 1,300 tested, 42% active | AID 1963320, 2024 | shares compounds with FLuc inh-1 | purified FLuc-C-HiBiT enzyme, luciferin luminescence; also: % is scaled to controls: 0 for no effect and ±100 for the full control effect; nearly all actives have a fitted effect of over 70% in size
Starred values were filed as active, the others as inactive; i = inactive; ? = inconclusive; . = no result shown; [ ] = another dose, or the depositor's remark. Unless noted, calls follow the shape of the dose curve; as a rule, active = well fitted curve in the direction sought with a large enough effect; inconclusive = small, poorly fitted or top-dose-only effect, or another doubt; inactive = no such curve, though single readings can be large; an effect the other way counts as inactive or inconclusive. Potency is read from the fitted curve at half-maximal effect.

SMILES	3T3 cytotox	hNpr1 antagonist	FLuc inh-1	HEK293 tox	GPT2 inh	FLuc SDR -ATP	FLuc SDR ATP	FLuc inh-2
COc1ccc(NC(=O)c2ccc3c(c2)NC(C)(COc2ccccc2)CO3)cn1 (centres undefined)	?	?	i	?	-17%[88.5 µM]	.	.	.
O=C(c1ccoc1)N1CCN(c2cc(-c3cccs3)[nH]n2)CC1	-10%	-5%	i	1%	i	.	.	.
CC(C)CCN1CCC2(COc3ccccc3C(=O)N2)C1 (centres undefined)	100µM*	-3%[70.6 µM]	i	?	i	.	.	.
c1ccc(-c2noc(-c3nc(C4CC4)no3)n2)cc1	-6%	?	2.5µM*	?	i	17%	19%	?
c1ccc(COc2ccc(CN3CCSCC3)cc2)nc1	i	3%	10µM*	?	2%	21%	15%	?
O=C1NC2(CCCN(Cc3ccc(F)cc3)C2)COc2ccccc21 (centres undefined)	?	16%	i	?	1%	.	.	.
CSc1ccc(-c2cccc(CN3CCC(N[S+](=O)([O-])c4c(C)noc4C)CC3)c2)cc1	14µM*	.	.	?	.	.	.	.
CCOc1ccccc1NC(=O)C[C@H]1NC(=O)c2ccccc2NC1=O	i	-5%	i	-3%	4%	.	.	.
CN1[C@H](CO)C[C@H](CNC(=O)c2cn(CCN)nn2)[C@@H]1c1ccccc1F	4%	-3%	i	3%	i	.	.	.
Cc1[nH]nc2c1C(c1ccc(Cl)cc1)C(C#N)=C(N)O2 (centres undefined)	-22%	-5%	i	?	?	11%	8%	-9%
CCCCCSc1nnc(-c2ccc(Br)cc2)o1	.	.	.	.	.	11%	9%	-6%
CC(NC(=O)C1CN(C2CCCC2)C(=O)N1)c1ccc(F)cc1 (centres undefined)	-9%[138 µM]	.	.	-22%[172 µM]	i	.	.	.
CCOc1ccc(-n2nc(CO)c(C(=O)NCc3ccccn3)n2)cc1	.	.	.	.	.	28%	17%	?
COc1cccc(-c2cc(C(=O)NCc3nc(-c4ccccc4)n[nH]3)[nH]n2)c1	?	2%	14µM*	?	-2%	19%	11%	?
OCCC1CN(c2nccc(-c3ccccn3)n2)CCN1Cc1ccoc1 (centres undefined)	-19%	5%	i	-20%	4%	.	.	.
CCC(=O)N1CCc2c(C(=O)O)cccc21	-24%	-5%	28µM*	-8%	2%	9%	19%	-13%
CC(=O)NC1(C)CCN(Cc2ccc(-c3ccc4c(ccn4C)c3)cc2)C1 (centres undefined)	?	?	4.5µM*	?	i	25%[49.3 µM]	?	7.2µM*
Cc1cc(CNc2ccc(-c3nc(CCCc4ccccc4)no3)cn2)no1	-30%	?	?	?	?	.	.	.
COc1ccc(C2Cn3nnc(C(=O)N4CCN(C(=O)c5ccccc5Cl)CC4)c3CO2)cc1 (centres undefined)	?	?	i	?	-11%	.	.	.
CCN1CCN(c2ccc(-c3cccc(N)c3)nn2)CC1	?	?	14µM*	?	i	23%	?	9.9µM*
COc1ccc(C(=O)N2CCCN(c3ccnc4ccnn34)CC2)cc1	-36%	.	.	?	-21%	.	.	.
O=C(NCCCc1ccccc1)c1cc(-c2cccs2)c2cccn2n1	?	.	.	?	i	.	.	.
Cc1nn2c(c1-c1ccccc1-c1ccccc1)N(C(=O)C1CCOCC1)CCC2	?	3%[70.6 µM]	i	-10%[172 µM]	0%[88.5 µM]	.	.	.
CC(=O)NC1(C)CN(Cc2ccc(-c3ccc(Oc4ccccc4)cc3)s2)C1	28µM*	16µM*	13µM*	28µM*	-5%[88.5 µM]	12%[49.3 µM]	10%[49.3 µM]	?
Cc1nonc1C1CCCN1c1ccc(-c2nc(COc3ccccc3)no2)cn1 (centres undefined)	?	-16%	i	?	5%	.	.	.
SMILES	3T3 cytotox	hNpr1 antagonist	FLuc inh-1	HEK293 tox	GPT2 inh	FLuc SDR -ATP	FLuc SDR ATP	FLuc inh-2
O=C(O)c1ccnc(-c2ccnc(NCCN3CCCCC3=O)n2)c1	-4%	-3%	1.4µM*	i	i[11.5 µM]	20%	11µM*	?
COc1cccc(C(=O)N2CCC(C(NC(=O)c3ccc(F)cc3)C(=O)NCC(C)C)CC2)c1 (centres undefined)	-20%	0%	i	-6%	i	.	.	.
COc1ccc(C(=O)Nc2cc(C)c(O)c(-c3nc4ccccc4s3)c2)cc1OC	.	.	.	.	.	21%	13%	?
O=C(NC1CCCCC1)[C@@H]1C[C@@H](O)CN1C1CCN(C(=O)c2ccccc2)CC1	1%	8%	i	5%	i	.	.	.
Cc1ccncc1-c1c(C)nn2c1N(Cc1ccc(C(=O)O)cc1)CCC2	?	-12%[70.6 µM]	i	?	i	.	.	.
Cc1noc(-c2ccc(OC3CN(C(=O)NCc4ccccc4)C3)cc2)n1	?	?	i	?	-2%	.	.	.
Cc1nn2c(c1-c1ccccc1C(C)C)N(C(=O)c1cc3ccccc3n1C)CCC2	22µM*	?	i	50µM*	1%[88.5 µM]	.	.	.
COc1ccc2cc(C3CN(C(=O)c4cccc(CO)c4)CCO3)ccc2c1 (centres undefined)	?	10µM*	0.56µM*	28µM*	-8%	?	?	2.5µM*
Cn1ccc2c(C(=O)NCc3cccnc3)nc(-c3ccc(N4CCOCC4)cc3)cc21	?	-11%[70.6 µM]	14µM*	112µM*	5%[88.5 µM]	15%[49.3 µM]	11%[49.3 µM]	?
CCCc1ccccc1OCC(=O)c1ccc2c(c1)N(CC(=O)NCC1CC1)C(=O)CO2	-22%	-10%	i	-29%	?	.	.	.
Cc1ccccc1NC(=O)c1cnc2c(c1)N(Cc1ccccc1)CCC2	?	0%[70.6 µM]	i	?	-3%[88.5 µM]	.	.	.
COc1ccc(F)cc1-c1cccc(C(=O)NCCN[S+](=O)([O-])c2ccccc2)c1	?	.	.	?	2%	.	.	.
CC1CCCCN1c1csc2ccc(F)cc2c1=O (centres undefined)	.	.	.	.	.	29%	19%	8.8µM*

Screening data from PubChem.
